Laboratory results reported in ChEMBL document CHEMBL1157539, “Thousands of chemical starting points for antimalarial lead identification” (Nature, 2010).

Assays:
Assay type in all cases: functional
[1] = system: Plasmodium falciparum; assay: GSK_TCMDC: Inhibition of Plasmodium falciparum 3D7 in whole red blood cells, using parasite LDH activity as an index of growth. Test compounds present at 2uM
[2] = system: Plasmodium falciparum; assay: GSK_TCMDC: Inhibition of Plasmodium falciparum Dd2 in whole red blood cells, using parasite LDH activity as an index of growth. Test compounds present at 2uM
[3] = system: HepG2; assay: GSK_TCMDC: Percent inhibition of human HepG2 cell line. Test compounds present at 10uM.

Row | Compound | Inhibition [1] | Inhibition [2] | Inhibition [3]
1 | Cn1cncc1C(=O)Nc1cccc(-c2cccc(-c3nc4cc(F)ccc4[nH]3)c2)c1 | 100% | 45% | 16%
2 | Cc1c(Cc2ccccc2Br)cnc2nc(N)nc(N)c12.Cl | 88% | 97% | 67%
3 | COC(=O)Nc1cc(C(F)(F)F)ccc1N1CCCC(NS(=O)(=O)c2ccc(C(C)(C)C)cc2)C1 (stereo not given) | 97% | 90% | 0%
4 | CS(=O)(=O)Nc1ccc2[nH]cc(C3CCN(CCCCCNC(=O)/C=C/c4ccc(Cl)c(Cl)c4)CC3)c2c1 | 100% | 0% | 1%
5 | O=C(N/N=C/c1nc2ccccc2[nH]1)c1cccc([N+](=O)[O-])c1 | 99% | 82% | 0%
6 | Cc1nc(C)c(-c2ccc(C(=O)c3ccc(Cl)cc3)cc2)c(O)c1Cl | 98% | 95% | 0%
7 | COc1cc2c(cc1NC(=O)CN1CCN(C(=O)c3ccco3)CC1)oc1ccccc12 | 96% | 96% | 13%
8 | CCCCc1ccc(-c2nc(NC(=O)Nc3[nH]c(-c4ccccc4)nc3C(=O)OCC)c(C(=O)OCC)[nH]2)cc1 | 95% | 26% | 0%
9 | COc1cccc(NC(=O)[C@H](C)n2c(=O)[nH]c3ccccc3c2=O)c1 | 100% | 92% | 8%
10 | CN1CCC(NCc2cccc(-c3cccc(-c4nc5cc(C(F)(F)F)ccc5[nH]4)c3)c2)CC1.O=C(O)C(F)(F)F | 100% | 100% | 35%
